In PubChem BioAssay (Tox21):
“And” between values parts separate entries of the source, which are not always exact repeats. Equal values may be shown once. Inconclusive results are not listed. The source made the active and inactive calls. Unless noted, calls come from the whole dose curve; as a rule, active = well fitted curve in the direction sought with a large enough effect in the repeat runs; inconclusive = weak or mixed curves; inactive = no such curve, though single readings can be large; an effect the other way counts as inactive or inconclusive.

What was measured:
[1] = qHTS assay to identify small molecule antagonists of the estrogen receptor alpha (ER-alpha) signaling pathway - cell viability counter screen (AID 743074; calls by dose curve;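 note: HEK293 cells carrying ER-alpha-UAS-bla reporter stimulated with 17beta-estradiol; nearly all actives have a fitted effect of over 45% in size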; note: potency is the fitted concentration of half-maximal effect)
[2] = molecular target: Estrogen receptor (Homo sapiens) (UniProt P03372); experiment: qHTS assay to identify small molecule agonists of the estrogen receptor alpha (ER-alpha) signaling pathway (AID 743075; calls by dose curve;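 note: HEK293 GripTite cells with ER-alpha and UAS-driven beta-lactamase reporter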)
[3] = qHTS assay to identify small molecule antagonists of the estrogen receptor alpha (ER-alpha) signaling pathway using the BG1 cell line (AID 743080; calls by dose curve;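 note: BG1 cells stimulated with 17beta-estradiol alongside compound; nearly all actives have a fitted effect of over 25% in size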; note: potency is the fitted concentration of half-maximal effect); settings: BG1Luc4E2 ERE-luciferase antagonist mode, luminescence; activity change, negative = inhibition: at 70.3 µM (top of the series)
In short: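 Luminescence from a 4×ERE-luciferase reporter in BG1-Luc-4E2 cells served as read-out. Cells, pre-cultured 5 days in stripped-serum phenol-red-free medium, were exposed to compound with 17beta-estradiol co-stimulation for 21.5 h at 37 C.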

[4] = qHTS assay to identify small molecule antagonists of the estrogen receptor alpha (ER-alpha) signaling pathway using the BG1 cell line - cell viability counter screen (AID 743081);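 note: compound given together with 17beta-estradiol as the ER stimulus; nearly all actives have a fitted effect of over 45% in size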; note: potency is the fitted concentration of half-maximal effect
[5] = molecular target: Aromatase (Homo sapiens) (UniProt P11511); experiment: qHTS assay to identify aromatase inhibitors (AID 743083); note: nearly all actives have a fitted effect of over 55% in size; note: potency is the fitted concentration of half-maximal effect
[6] = molecular target: Aryl hydrocarbon receptor (Homo sapiens) (UniProt P35869); experiment: qHTS assay to identify small molecule that activate the aryl hydrocarbon receptor (AhR) signaling pathway (AID 743085); note: nearly all actives have a fitted effect of over 15% in size; note: potency is the fitted concentration of half-maximal effect;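 for activation: HG2L7.5c1 human HepG2 liver cells with stably integrated DRE-driven firefly reporter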
In short: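 Measured in HG2L7.5c1 cells: CellTiter-Fluor signal (30 min incubation, 37C) for viability, then luciferase luminescence (30 min, room temperature). Compound contact time was 24 h at 37C, following a 5 h pre-incubation.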

[7] = molecular target: Peroxisome proliferator-activated receptor gamma (Homo sapiens) (UniProt P37231); experiment: qHTS assay to identify small molecule agonists of the peroxisome proliferator-activated receptor gamma (PPARg) signaling pathway (AID 743094; active = well fitted activation curve with a large enough effect in the signal ratio in the repeat runs, not every such curve was filed as active; the % refers to the signal ratio; note: potency is the fitted concentration of half-maximal effect)
In short: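 Compounds dissolved in DMSO were added to PPARg UAS-bla HEK293H cells for 17 h at 37C, and reporter expression was quantified by fluorescence intensity after 1 h with LiveBLAzer B/G FRET substrate.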

[8] = qHTS assay to identify small molecule antagonists of the peroxisome proliferator-activated receptor gamma (PPARg) signaling pathway - cell viability counter screen (AID 743194); note: nearly all actives have a fitted effect of over 55% in size; note: potency is the fitted concentration of half-maximal effect
In short: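 Viability was measured as CellTiter-Glo luminescence in GeneBLAzer PPARg UAS-bla HEK293H cells. These cells had been exposed 17 h at 37 C to compounds together with rosiglitazone at 50 nM final, with the beta-lactamase readout taken in the same wells.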

[9] = qHTS assay for small molecule agonists of the antioxidant response element (ARE) signaling pathway - cell viability counter screen (AID 743203; calls by dose curve; note: nearly all actives have a fitted effect of over 55% in size; note: potency is the fitted concentration of half-maximal effect)
In short: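 Following 16 hrs of compound treatment at 37C, HepG2 cells with an ARE-controlled beta-lactamase gene were lysed with CellTiter-Glo. Luminescence was read after 30 min at room temperature.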

[10] = qHTS assay for small molecule activators of the heat shock response signaling pathway - cell viability counter screen (AID 743209); note: nearly all actives have a fitted effect of over 50% in size; note: potency is the fitted concentration of half-maximal effect
In short: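 Readout: CellTiter-Glo luminescence, 30 min at room temperature. System: HSE-bla HeLa cells, 1500/well, plated overnight. Treatment: compounds in DMSO, 5 h at 37 C.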

[11] = qHTS assay to identify small molecule agonists of the peroxisome proliferator-activated receptor delta (PPARd) signaling pathway - cell viability counter screen (AID 743211); note: nearly all actives have a fitted effect of over 55% in size; note: potency is the fitted concentration of half-maximal effect
In short: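 Following 5 h plating at 37 C and 5% CO2, PPARd UAS-bla HEK293H cells took up test compounds for 17 h. Viability was quantified by luminescence 30 min after CellTiter-Glo addition at room temperature.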

[12] = qHTS assay to identify aromatase inhibitors - cell viability counter screen (AID 743084); note: potency is the fitted concentration of half-maximal effect
[13] = qHTS assay to identify small molecule that activate the aryl hydrocarbon receptor (AhR) signaling pathway - cell viability counter screen (AID 743086); note: nearly all actives have a fitted effect of over 45% in size; note: potency is the fitted concentration of half-maximal effect
In short: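 Cytotoxicity counter screen: CellTiter-Fluor signal (30 min, 37 C) in 4000 HepG2 cells/well carrying the DRE-luciferase reporter, following 24 h compound exposure at 37 C.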

[14] = molecular target: Estrogen receptor (Homo sapiens) (UniProt P03372); experiment: qHTS assay to identify small molecule agonists of the estrogen receptor alpha (ER-alpha) signaling pathway using the BG1 cell line (AID 743079); settings: BG1Luc4E2 cells, ERE-luciferase agonist, 22 h; activation: at 70.3 µM (top of the series); note: nearly all actives have a fitted effect of over 20% in size
[15] = molecular target: Peroxisome proliferator-activated receptor gamma (Homo sapiens) (UniProt P37231); experiment: qHTS assay to identify small molecule antagonists of the peroxisome proliferator-activated receptor gamma (PPARg) signaling pathway (AID 743191; calls by dose curve; note: nearly all actives have a fitted effect of over 30% in size; note: potency is the fitted concentration of half-maximal effect)
In short: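 Beta-lactamase reporter under UAS control in HEK293H PPARg-bla cells; compound treatment 17 h at 37C. Read-out: fluorescence intensity after 1 h room-temperature incubation with LiveBLAzer B/G FRET substrate.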

[16] = molecular target: Peroxisome proliferator-activated receptor delta (Homo sapiens) (UniProt Q03181); experiment: qHTS assay to identify small molecule agonists of the peroxisome proliferator-activated receptor delta (PPARd) signaling pathway (AID 743212; calls by dose curve;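 note: HEK293H cells with PPARd UAS beta-lactamase reporter GeneBLAzer system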)
In short: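 HEK293H PPARd-bla cells; 5 h preincubation 37 C/5% CO2; compound (DMSO) 37 C; LiveBLAzer B/G FRET substrate 2 h RT; fluorescence intensity.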

[17] = qHTS assay for small molecule activators of the heat shock response signaling pathway (AID 743210; active = well fitted activation curve with a large enough effect in the signal ratio in the repeat runs, with a control signal flat, not every such curve was filed as active; the % refers to the signal ratio;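 note: HeLa cells with beta-lactamase reporter driven by heat shock elements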)
In short: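 HeLa HSE-bla cells, overnight plating; cpd in DMSO 5 h, 37 C; LiveBLAzer B/G FRET substrate 2.5 h RT; fluorescence intensity read.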

[18] = qHTS assay for small molecule agonists of the antioxidant response element (ARE) signaling pathway (AID 743202; active = well fitted activation curve with a large enough effect in the signal ratio in the repeat runs, not every such curve was filed as active; the % refers to the signal ratio; note: potency is the fitted concentration of half-maximal effect)
In short: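 Quantitative high-throughput format in HepG2 cells bearing an integrated ARE-beta-lactamase reporter. Compound exposure lasted 16 h at 37 C, and fluorescence was read 2 h after adding LiveBLAzer B/G substrate at room temperature.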

Measured: Potency

Sequence of Aryl hydrocarbon receptor (Homo sapiens) (P35869 whole entry, looked up): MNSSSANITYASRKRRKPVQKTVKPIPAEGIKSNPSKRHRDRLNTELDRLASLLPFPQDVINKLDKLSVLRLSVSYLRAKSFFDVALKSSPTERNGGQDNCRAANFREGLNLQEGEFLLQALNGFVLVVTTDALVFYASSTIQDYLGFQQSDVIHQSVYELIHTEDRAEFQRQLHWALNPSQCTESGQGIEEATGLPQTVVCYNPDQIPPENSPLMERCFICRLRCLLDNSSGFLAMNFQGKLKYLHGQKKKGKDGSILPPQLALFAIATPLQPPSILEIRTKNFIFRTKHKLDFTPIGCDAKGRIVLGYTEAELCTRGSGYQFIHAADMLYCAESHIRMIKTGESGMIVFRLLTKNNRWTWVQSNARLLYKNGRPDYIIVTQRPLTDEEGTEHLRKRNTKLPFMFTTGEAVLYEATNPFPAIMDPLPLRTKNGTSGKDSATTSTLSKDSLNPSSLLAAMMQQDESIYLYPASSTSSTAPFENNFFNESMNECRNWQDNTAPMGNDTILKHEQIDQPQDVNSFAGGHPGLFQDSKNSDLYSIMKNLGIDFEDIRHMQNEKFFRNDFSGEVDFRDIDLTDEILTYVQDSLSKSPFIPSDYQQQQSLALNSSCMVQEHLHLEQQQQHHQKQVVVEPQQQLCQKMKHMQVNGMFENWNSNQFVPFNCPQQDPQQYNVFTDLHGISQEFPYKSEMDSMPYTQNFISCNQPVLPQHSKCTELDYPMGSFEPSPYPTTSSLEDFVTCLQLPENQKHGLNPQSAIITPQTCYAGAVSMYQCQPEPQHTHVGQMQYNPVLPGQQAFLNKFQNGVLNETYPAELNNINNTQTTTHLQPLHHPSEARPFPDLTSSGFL
Sequence of Aromatase (Homo sapiens) (P11511 whole entry, looked up): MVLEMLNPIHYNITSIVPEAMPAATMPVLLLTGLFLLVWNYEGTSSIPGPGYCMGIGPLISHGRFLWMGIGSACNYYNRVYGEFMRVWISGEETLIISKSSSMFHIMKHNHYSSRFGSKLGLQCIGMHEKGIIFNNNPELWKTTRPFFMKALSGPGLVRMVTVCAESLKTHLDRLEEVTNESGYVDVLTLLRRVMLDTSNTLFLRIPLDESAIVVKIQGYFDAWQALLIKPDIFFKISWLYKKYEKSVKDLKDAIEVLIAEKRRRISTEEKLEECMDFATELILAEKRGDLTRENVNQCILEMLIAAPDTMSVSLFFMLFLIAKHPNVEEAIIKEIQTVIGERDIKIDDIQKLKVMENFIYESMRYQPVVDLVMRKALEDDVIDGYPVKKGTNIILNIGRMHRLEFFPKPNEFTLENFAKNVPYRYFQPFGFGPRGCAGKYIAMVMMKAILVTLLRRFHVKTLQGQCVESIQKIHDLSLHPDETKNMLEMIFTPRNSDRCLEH
Sequence of Peroxisome proliferator-activated receptor gamma (Homo sapiens) (P37231 whole entry, looked up): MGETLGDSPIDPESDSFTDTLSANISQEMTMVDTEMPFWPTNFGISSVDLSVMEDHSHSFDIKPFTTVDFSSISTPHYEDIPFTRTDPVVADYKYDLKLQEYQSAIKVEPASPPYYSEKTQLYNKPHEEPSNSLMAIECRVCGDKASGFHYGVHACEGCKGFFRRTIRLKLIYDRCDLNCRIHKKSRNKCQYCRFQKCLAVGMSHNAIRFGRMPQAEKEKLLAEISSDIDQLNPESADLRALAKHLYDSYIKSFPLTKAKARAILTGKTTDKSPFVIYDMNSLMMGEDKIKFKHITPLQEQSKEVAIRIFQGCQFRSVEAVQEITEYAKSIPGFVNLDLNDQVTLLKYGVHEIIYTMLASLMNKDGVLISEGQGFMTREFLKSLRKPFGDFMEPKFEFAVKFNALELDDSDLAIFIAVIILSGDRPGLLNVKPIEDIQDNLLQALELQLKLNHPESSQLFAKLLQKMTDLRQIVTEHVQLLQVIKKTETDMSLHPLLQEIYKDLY
Sequence of Estrogen receptor (Homo sapiens) (P03372 whole entry, looked up): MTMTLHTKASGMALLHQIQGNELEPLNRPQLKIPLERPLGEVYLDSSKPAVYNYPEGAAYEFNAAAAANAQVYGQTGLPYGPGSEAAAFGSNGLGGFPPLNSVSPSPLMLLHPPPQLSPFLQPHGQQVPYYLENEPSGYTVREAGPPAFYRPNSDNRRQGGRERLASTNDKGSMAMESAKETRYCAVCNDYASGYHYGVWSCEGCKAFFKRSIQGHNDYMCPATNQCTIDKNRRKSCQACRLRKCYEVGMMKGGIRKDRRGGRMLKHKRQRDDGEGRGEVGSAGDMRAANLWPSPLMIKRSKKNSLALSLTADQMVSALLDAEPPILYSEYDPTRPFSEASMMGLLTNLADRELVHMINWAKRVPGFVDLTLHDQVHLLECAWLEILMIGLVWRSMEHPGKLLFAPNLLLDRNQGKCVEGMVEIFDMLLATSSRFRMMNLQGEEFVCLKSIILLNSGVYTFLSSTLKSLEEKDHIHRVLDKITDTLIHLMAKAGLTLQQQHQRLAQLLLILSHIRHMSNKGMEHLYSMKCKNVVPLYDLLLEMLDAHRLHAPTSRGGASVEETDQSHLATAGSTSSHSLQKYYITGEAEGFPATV
Sequence of Peroxisome proliferator-activated receptor delta (Homo sapiens) (Q03181 whole entry, looked up): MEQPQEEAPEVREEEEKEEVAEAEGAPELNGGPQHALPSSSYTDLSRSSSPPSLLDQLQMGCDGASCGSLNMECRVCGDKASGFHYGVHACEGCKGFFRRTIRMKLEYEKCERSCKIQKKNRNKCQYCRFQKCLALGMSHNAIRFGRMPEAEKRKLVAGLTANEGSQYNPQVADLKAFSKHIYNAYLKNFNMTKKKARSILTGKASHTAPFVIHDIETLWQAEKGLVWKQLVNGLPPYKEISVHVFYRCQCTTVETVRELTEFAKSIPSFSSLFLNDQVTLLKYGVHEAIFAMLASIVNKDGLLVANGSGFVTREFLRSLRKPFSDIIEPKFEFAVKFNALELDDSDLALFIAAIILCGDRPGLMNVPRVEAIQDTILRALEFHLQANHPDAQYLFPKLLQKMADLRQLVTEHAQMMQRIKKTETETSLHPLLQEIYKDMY

O=C(Nc1ccc(Cl)cc1)Nc1ccc(Cl)c(C(F)(F)F)c1
inactive: [2] | [4] | [6] | [7]
active: [1] 9.52 µM | [3] 21.1 µM | [5] 10.6 µM | [8] 8.41 µM | [9] 16.8 µM | [10] 9.44 µM | [11] 13.3 µM

CCCOc1sc(C(=O)N2CCC(c3cc(CN)ccc3F)CC2)c(C)c1Br
active: [1] 44.9 µM | [5] 25 µM | [12] 44.5 µM | [13] 56 µM | [8] 17.9 µM | [9] 17.7 µM | [11] 15.9 µM

Cc1c(C)n(Cc2ccccc2)c2ccc(C(=O)OCCN(C)C)cc12
active: [11] 26.6 µM
inactive: [4] | [5] | [12] | [7] | [8] | [9]

CN1[C@@H]2CC[C@H]1CC(OC(=O)C(CO)c1ccccc1)C2 (stereo not given in full)
inactive: [1] | [4] | [5] | [12] | [13] | [8] | [10] | [11]

Clc1ccc(C(Cn2ccnc2)OCc2ccsc2Cl)c(Cl)c1 (stereo not given)
inactive: [3] | [4] | [12] | [6] | [7]
active: [5] 5.31 µM | [13] 26.6 µM | [11] 29.8 µM

CC(C)c1cccc(C(C)C)c1N1C(=O)c2ccc(O)cc2C1=O
inactive: [6] | [7] | [10]
active: [5] 54.5 µM

N#CSCSc1nc2ccccc2s1
inactive: [2] | [14] | [4] | [13]
active: [5] 15.4 µM | [12] 27.3 µM | [8] 7.76 µM | [9] 30.6 µM

COC(=O)C1=C(C)NC(C)=C(C(=O)OCCCN2CCC(c3ccccc3)(c3ccccc3)CC2)C1c1cccc([N+](=O)[O-])c1 (stereo not given)
active: [13] 29.8 µM | [8] 33.5 µM | [11] 10.6 µM

COc1ccc(-n2nc(CCC(=O)N(C)O)cc2-c2ccc(Cl)cc2)cc1
active: [15] 3.76 µM
inactive: [8] | [9] | [10] | [16]

COc1ccc2sc(C(=O)Nc3nnn[nH]3)c(OC(C)C)c2c1
active: [3] 54.3 µM | [7] 5.47 µM
inactive: [2] | [4] | [12] | [6] | [9] | [17]

Oc1c(Br)cc(Br)c2cccnc12
active: [6] 0.668 µM | [11] 2.98 µM
inactive: [2] | [5] | [12] | [13] | [7] | [9] | [10]

Cc1ccc(-n2[nH]c(C)c(N=Nc3cccc(-c4cccc(C(=O)O)c4)c3O)c2=O)cc1C
inactive: [9] | [10]
active: [8] 2.37 µM | [11] 26.6 µM

C=C(C)C(=O)OCCC[Si](Cl)(Cl)Cl
inactive: [1] | [4] | [5] | [12] | [6] | [13] | [7] | [15] | [8] | [18] | [9] | [10] | [17] | [11] | [16]

CN1CCN(C2Cc3ccccc3Sc3ccc(Cl)cc32)CC1 (stereo not given)
inactive: [2] | [14] | [3] | [4] | [6] | [16]
active: [15] 29.8 µM | [8] 29.8 µM | [9] 29.8 µM | [11] 26.6 µM

COc1cc(C(=O)NS(=O)(=O)c2ccccc2C)ccc1Cc1cn(C)c2ccc(NC(=O)OC3CCCC3)cc12
active: [6] 26.6 µM | [7] 0.169 µM | [18] 29.8 µM
inactive: [2] | [14] | [3] | [4] | [5] | [12] | [13] | [9] | [10] | [17]

CCN(CC)c1ccc(N)cc1
inactive: [7] | [15] | [8]
active: [4] 70.5 µM | [5] 28.1 µM | [12] 31.5 µM | [6] 25 µM | [13] 56 µM | [18] 12.5 µM | [11] 44.8 µM

CNCC[C@H](Oc1cccc2ccccc12)c1cccs1
active: [6] 11.9 µM | [8] 11.9 µM | [9] 6.68 µM | [10] 29.8 µM | [11] 6.68 µM
inactive: [13]

Cc1ccc(CCn2c3c(c4cc(Cl)ccc42)CN(C)CC3)cn1
inactive: [8] | [9] | [17]

C[C@H]1O[C@@H](O[C@H]2[C@@H](O)C[C@H](O[C@H]3[C@@H](O)C[C@H](O[C@H]4CC[C@@]5(C)[C@H](CC[C@@H]6[C@@H]5C[C@@H](O)[C@]5(C)[C@@H](C7=CC(=O)OC7)CC[C@]65O)C4)O[C@@H]3C)O[C@@H]2C)C[C@H](O)[C@@H]1O
active: [1] 0.0195 µM | [8] 21.9 nM and 4.8 nM | [9] 12.2 nM and 7.6 nM | [10] 55 nM and 13.6 nM | [11] 0.0385 µM
inactive: [4] | [5] | [12] | [6] | [13] | [17]
